The list is not random: actives were taken first. Their share in the collection is about 1.2%.
PglD inh = inhibitors of Campylobacter jejuni PglD acetyltransferase. AID 602405. purified PglD enzyme, DTNB colorimetric CoA detection. inhibition, % at 12.5 µM. hit rate 0.098% among 360,000; in the data active = inhibition above about 16%, passing the limit was not always enough
miR-122 sensor = inhibitors of miR-122 in Huh7 cells | Huh7 miR-122 Renilla luciferase sensor, 48 h; neutral wells = 0, positive control = 100 | activation (reporter increase), % at 12.5 µM | hit rate 0.3% among 340,000 | AID 602342;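 active = mean replicate activation score at least 90 and every replicate individually at or above 90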;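 note: higher luciferase means less miR-122 activity so hits act as miR-122 inhibitors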
C2C12 statin = suppressors of simvastatin-induced myotoxicity in C2C12 myotubes. ATP luminescence, 48 h; scaled: DMSO 0, geranylgeraniol control 100. rescue of ATP level, % at 7.49 µM. hit rate 0.78% among 330,000;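 active = mean ATP rescue above about 67%, or every replicate alone reaching that limit, limit read from the data, passing the limit was not always enough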;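 note: myotubes were challenged with 10 µM simvastatin during compound exposure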
NSD2 inh = blocks human histone methyltransferase NSD2; NSD2 peptide methylation, AlphaScreen, 120 min; inhibition, % at 12.5 µM; hit rate 0.54% among 310,000; AID 743445; in the data active = inhibition above about 50%
An asterisk follows results filed as active; x = not tested or not shown; [ ] = another dose, or the depositor's remark.

SMILES	PglD inh	miR-122 sensor	C2C12 statin	NSD2 inh
COc1cc(NC(C)CCCNC(C)C)c2ncccc2c1OC (configuration not stated)	-3.2	3.3	2.5	111.4*
C[C@@H]1CN([C@H](C)CO)C(=O)c2cc(NC(=O)CCN3CCOCC3)ccc2O[C@@H]1CN(C)Cc1ccc(C(=O)Nc2ccccc2N)cc1	-1.8	-10.1[16.7 µM]	27.1	x
CCN(CC)S(=O)(=O)c1ccc2c(c1)N(CC(=O)NCCN1CCOCC1)C(=O)CO2	-2.6	-1.0	115.9*	19.4
CO[C@H]1CN(C)C(=O)c2cc(NC(=O)Nc3ccccc3Cl)ccc2OC[C@@H](C)NC[C@H]1C	-4.7	12.0[16.7 µM]	-7.8	x
O=c1[nH]nc(Cc2ccc(Cl)cc2Cl)c2ccccc12	-2.2	-10.4	140.3*	-2.5
O=C(Nc1ccccn1)c1ccc(Cl)c(S(=O)(=O)N2CCOCC2)c1	2.8	-10.1	x	-1.8
COc1ccc(S(=O)(=O)NCCc2ccccc2)cc1OC	-1.7	x	9.7	-0.4
CC(C)NC(=O)Nc1ccc2c(c1)C(=O)N([C@H](C)CO)C[C@@H](C)[C@@H](CN(C)C(=O)NC1CCCCC1)OCCCC[C@@H](C)O2	x	-5.8[16.7 µM]	x	x
CCOC(=O)c1cc(-c2ccc(/C=N\n3cnnc3)o2)ccc1Cl	25.2*	-2.3	10.0	x
C[C@H]1CN([C@@H](C)CO)C(=O)c2cc(NC(=O)Nc3ccccc3)ccc2O[C@@H]1CN(C)S(C)(=O)=O	6.5	-4.1[16.7 µM]	-1.8	x
O=C(NCC[C@H]1CC[C@H](NC(=O)C2CCCCC2)[C@@H](CO)O1)c1cnccn1	4.8	x	-2.6	x
Cc1cc(S(=O)(=O)NC2CCCCC2)ccc1OCC(=O)N1CCOCC1	x	10.6	x	-0.1
C[C@@H]1CN([C@H](C)CO)C(=O)c2cc(NS(=O)(=O)c3ccc(Cl)cc3)ccc2O[C@@H]1CN(C)Cc1ccc(Cl)c(Cl)c1	5.0	-16.2[16.7 µM]	-6.5	x
CS(=O)(=O)Nc1ccc2c(c1)[C@@H]1C[C@H](CC(=O)NC3CCCCC3)O[C@@H](CO)[C@@H]1O2	3.0	1.0[16.7 µM]	3.9	x
Cc1c(N=Cc2c(O)n(Cc3ccco3)c(=O)c3ccccc23)c(=O)n(-c2ccccc2)n1C	x	3.5	114.4*	-2.4
O=S(=O)(NC1CCCCCC1)c1cccc(Cl)c1	1.7	x	-1.5	-6.8
Cc1ccc(C(=O)NCCSc2ccc(Cl)cc2)cc1S(=O)(=O)Nc1ccccc1	1.7	130.9*	11.0	x
Cc1occc1-c1nnc(SCC(=O)c2ccc(F)cc2)n1Cc1ccco1	3.5	-9.4	-1.8	3.5
O=C(CN1CCN(S(=O)(=O)c2ccc(Br)cc2)CC1)Nc1ccc2c(c1)OCCO2	-2.9	0.8	144.0*	1.4
Cc1ccc(C(=O)OCC(=O)N2CCOCC2)cc1	-3.3	-4.0	-3.0	18.5
O=C(CN(C1CCCCC1)S(=O)(=O)c1ccc(F)cc1)Nc1ccc2c(c1)OCO2	-2.7	246.6*	22.0	0.1
COC(=O)C[C@@H]1C[C@@H]2c3cc(NC(=O)CN(C)C)ccc3O[C@@H]2[C@@H](CO)O1	-8.7	-0.5[16.7 µM]	-2.0	x
C=CCn1c(SCC(=O)NC2CCCC2)nc2scc(-c3ccco3)c2c1=O	-2.0	-6.0	116.4*	1.8
COc1ccccc1NC1=C(NC(C)=O)C(=O)c2ccccc2C1=O	x	x	x	31.0
O=C(Nc1cc(Cl)ccc1-n1cncn1)c1cc(F)cc(F)c1	x	21.9	6.9	0.3
SMILES	PglD inh	miR-122 sensor	C2C12 statin	NSD2 inh
COc1cccc(OC)c1OCCNCCO	-9.2	0.1	x	1.7
COc1ccc(C)cc1S(=O)(=O)N1CCC(C(=O)NCCC2=CCCCC2)CC1	7.9	8.5	-16.2	-2.5
C[C@H]1CN([C@@H](C)CO)S(=O)(=O)c2ccc(C#CCN(C)C)cc2O[C@@H]1CN(C)Cc1ccc2c(c1)OCO2	4.1	104.0*[16.7 µM]	-54.3	x
COc1ccc(OCCn2c(NC(=O)c3ccco3)nc3ccccc32)cc1	5.1	7.2	5.1	12.5
CCCCOCCCNC(=S)Nc1ccc(S(=O)(=O)N2CCOCC2)cc1	10.3	176.0*	-9.1	2.5
O=S(=O)(c1ccc(NC(=S)NCCC(c2ccccc2)c2ccccc2)cc1)N1CCOCC1	x	x	x	-1.3
Cc1cccc(C(O)c2ncc(-c3ccccc3F)[nH]2)c1C (configuration not stated)	3.2	95.9*	0.1	2.8
O=c1c2ccccc2c(=O)n2n1Cc1ccccc1C2	-4.6	-6.8	-4.0	-1.5
C=CCN1Cc2ccccc2[C@H]2OC(c3ccc(OCCCO)cc3)=N[C@@]2(CCS(=O)(=O)c2ccccc2)C1=O	1.2	x	x	x
CCOC(=O)N1CCN(C(=O)COc2ccc(S(=O)(=O)NC3CCCCC3)cc2C)CC1	x	18.9	115.7*	-0.6
Cc1ccc(S(=O)(=O)Nc2ccc3c(c2)OCCO3)cc1C	x	x	11.5	-0.9
C[C@@H]1CN([C@@H](C)CO)C(=O)Cc2cc(NC(=O)c3ccncc3)ccc2O[C@H]1CN(C)Cc1ccncc1	0.4	2.5[16.7 µM]	-2.3	x
Cc1ccc(Sc2ncnc3onc(C)c23)cc1	-3.3	3.0	98.1*	0.4
CCOC(=O)N1CCN(c2ccccc2O)CC1	-0.1	-2.5	124.4*	4.1
COc1ccc(S(=O)(=O)N[C@H]2CC[C@@H](CC(=O)N3CCc4ccccc4C3)O[C@H]2CO)cc1	-0.9	x	9.4	x
C=C[C@@H]1c2c(F)cccc2N(S(=O)(=O)c2ccc(C)cc2)[C@H](c2ccc(C(=O)OC)cc2)C1(C#N)C#N	-0.4	-2.6	126.3*	x
C[C@@H]1CN([C@@H](C)CO)C(=O)c2cc(NC(=O)Nc3ccc(F)cc3)ccc2O[C@H]1CN(C)C(=O)Nc1ccc2c(c1)OCO2	x	-0.6[16.7 µM]	-3.3	x
Cc1c(Cl)cccc1NC(=O)CCCn1cnc([N+](=O)[O-])n1	-5.1	251.2*	11.5	-2.0
CCC(C(=O)N(C(C)C)C(C)C)c1ccccc1 (configuration not stated)	0.0	-1.2	130.4*	x
Cc1cc(=O)oc2c(CN3CCCCC3)c(O)c(Cl)cc12	1.6	3.1	97.1*	-2.4
Cc1ccc(C(=O)NNC(=O)C2CCN(Cc3ccc(Cl)c(Cl)c3)CC2)cc1	11.5	-2.1	134.8*	-1.5
Cc1cc(Cl)c(S(=O)(=O)NCc2ccncc2)cc1OCC(N)=O	-0.9	2.6	129.2*	3.6
CNC(=O)c1ccccc1S(=O)(=O)c1ccccc1C#N	-0.8	0.9	100.7*	-3.6
CC(C(=O)N1CCCc2ccccc21)N1C(=O)c2ccccc2C1=O (configuration not stated)	1.9	-2.5	109.4*	-0.1
O=C(Nc1ccc(S(=O)(=O)N2CCOCC2)cc1)c1ccc([N+](=O)[O-])o1	0.2	28.7	87.7*	x
Cc1ccc(CSc2ncnc3onc(C)c23)cc1	x	x	x	-3.9
Cc1ccccc1NC(=O)Nc1ccc2c(c1)C(=O)N(C)[C@@H]1CC[C@@H](CC(=O)NCC3CC3)O[C@@H]1CO2	2.1	-4.4[16.7 µM]	-7.1	x
